Structures are written as SMILES. Active and inactive are the calls of the source.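 How the source made its calls, unless noted: active means visually confirmed hit in the image check and inhibition above 20%; inconclusive means visually confirmed hit but inhibition not above 20%; inactive means no visual hit in the image check.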

The values below come from PubChem BioAssay.

Test system in one assay: not listed separately
Description: inhibitors of E-selectin induction by TNFa, primary screen, imaging, HUVEC, immunofluorescence, MLSMR starter and 10KST1 sets (AID 487).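 On inhibition: signal is fraction of cell area covered by stained E-selectin grains.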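 On nuclei count: 100% = median nuclei count of all wells on the same plate.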 The note with it: HUVEC TNFalpha-induced E-selectin immunofluorescence imaging, at 2 µM; inhibition: stronger effect = higher value; nuclei count: measured here: cell number, toxicity.
In the case of `Cc1ccc(N(C(C)C(=O)Nc2ccc(S(=O)(=O)N3CCOCC3)cc2)S(C)(=O)=O)cc1` (stereo not given), the inhibition was -0.3% (inactive) and the nuclei count is 92.3%.
As for `c1ccc(N2CCN(Cc3cn4cccnc4n3)CC2)cc1`, the nuclei count is 101% and the inhibition was -36.1% (inactive).
For `Oc1ccc(N2CCN(C(c3ccncc3)c3nnnn3C3CCCC3)CC2)cc1` (stereo not given), in that order: 115% and -67.5% (inactive).
The corresponding values for `COC(=O)[C@H](C)NC(=O)Nc1cccc(C(F)(F)F)c1` are 109% and -98.7% (inactive).
Take `CCCCNC(=O)c1nc2ncc(Br)cn2n1`: the inhibition was 56.5% (inactive) and the nuclei count was determined as 81.1%.
As for `CCN1CCN(C(c2cccs2)C(C)NC(=O)c2ccccc2)CC1` (stereo not given), the nuclei count was 128% and the inhibition was -20.1% (inactive).
The corresponding values for `COc1ccc(C2C(C#N)=C(N)Oc3cc4c(cc32)OCO4)cc1` (stereo not given) are 110% and -103% (inactive).
The corresponding values for `CCn1c(=O)c(C(=O)NCc2ccc(OC)cc2)c(O)c2ccccc21` are 101% and 33.9% (inactive).
For `CCOC(=O)c1ccccc1NC(=O)c1ccc2c(=O)n3c(nc2c1)CCCCC3`, the nuclei count was 81.5% and the inhibition is -28.3% (inactive).
`CN(CCc1ccccn1)c1ncnc2[nH]ncc12`: the inhibition was 55.8% (active) and the nuclei count is 63.8%.
For the compound `CN(C(=O)c1cc2sccc2n1C)C1CCCCC1`, the nuclei count was 116% and the inhibition is -64% (inactive).
The corresponding values for `COc1ccc(-n2c(SCC(=O)N3CCCCC3C)nnc2-c2cccnc2)cc1` (stereo not given) are 103% and -23.2% (inactive).
As for `CCn1nnc(NC(=O)c2ccccc2Br)n1`, the inhibition is 12.4% (inactive) and the nuclei count was found to be 95.4%.
As for `CC(=O)N1CCN(c2ccc(S(=O)(=O)N3CCCCC3)cn2)CC1`, the inhibition was -6.8% (inactive) and the nuclei count stood at 132%.
The corresponding values for `CC1CCN(C(=O)CSCC(=O)Nc2nc(-c3cccs3)cs2)CC1` are -38.7% (inactive) and 114%.
For `Cn1cnc2c1c(=O)n(Cc1cccc(Br)c1)c(=O)n2C`, in that order: -17.1% (inactive) and 122%.
`O=C(NC1CCCCC1)C1CCCN1C(=O)NCc1ccccc1` (stereo not given): the inhibition is -33.5% (inactive) and the nuclei count turned out to be 120%.
`CCOC(=O)c1ccc(NC(=O)COc2ccc(-n3cnnn3)cc2)cc1`: the inhibition was 5% (inactive) and the nuclei count stood at 102%.
Consider `Cc1cc(C)c2c(=O)n(CC(=O)NCCCN3CCOCC3)sc2n1`, for which the inhibition is 36.7% (inactive) and the nuclei count was found to be 106%.
The corresponding values for `Cc1cccc2sc(NC(=O)CN(C)S(=O)(=O)c3cccs3)nc12` are -1.7% (inactive) and 103%.
For `CCCc1nc(NCc2ccncc2)c2nnn(Cc3ccccc3F)c2n1`, in that order: -57% (inactive) and 120%.
For `O=S1(=O)CCC(NS(=O)(=O)/C=C/c2ccccc2)C1` (stereo not given), in that order: -1.4% (inactive) and 96.4%.
Consider `O=C(NCC1CCCO1)C1CCCN(S(=O)(=O)c2cccc3nsnc23)C1` (stereo not given), for which the inhibition was -30.2% (inactive) and the nuclei count was found to be 114%.
For the compound `COc1ccccc1NC(=O)N(C1CCCC1)C1CCN(C(C)=O)CC1`, the nuclei count came out at 123% and the inhibition was -61.6% (inactive).
The corresponding values for `O=C1NC(Cc2c[nH]c3ccccc23)C(=O)N1CCOc1ccccc1` (stereo not given) are 138% and -14.9% (inactive).
For `COC(=O)C(C)Sc1nnc2n(-c3cccc(C)c3)c(=O)c3c4c(sc3n12)CCCC4` (stereo not given), in that order: 120% and -1.2% (inactive).
For `COc1ccc2[nH]c(=O)c(CN(CC3CCCO3)C(=O)Nc3ccc(F)cc3)cc2c1` (stereo not given), in that order: 114% and -38.1% (inactive).
In the case of `Cc1nc2ccccc2c2oc(C(=O)NCC3COc4ccccc4O3)cc12` (stereo not given), the inhibition was 3.3% (inactive) and the nuclei count worked out at 99%.
For `CCN(Cc1cc2ccccc2[nH]c1=O)S(=O)(=O)c1ccccc1`, in that order: 38.9% (inactive) and 104%.
The corresponding values for `CC(=O)NC(=O)NC1CSCC1OC(C)=O` (stereo not given) are -110% (inactive) and 132%.
The corresponding values for `COc1ccc(S(=O)(=O)NCC(c2cccnc2)N2CCN(c3ccc(F)cc3)CC2)cc1C` (stereo not given) are 19.6% (inactive) and 87.7%.
For the compound `COCCn1c(CN2CCN(c3cccc(Cl)c3)CC2)nc2c1c(=O)n(C)c(=O)n2C`, the inhibition is -24.9% (inactive) and the nuclei count came out at 120%.
For `CC1(C)CC(CCNC(=O)c2ccco2)CC(C)(C)N1`, in that order: -91.3% (inactive) and 81.4%.
Turning to `O=C1c2ccccc2C(=O)N1C/C=C/c1ccccc1`, the inhibition is -3.5% (inactive) and the nuclei count came out at 112%.
The corresponding values for `CCn1c(SCc2cccc(C(F)(F)F)c2)nnc1-c1ccco1` are -15.2% (inactive) and 104%.
For `c1ccc(-c2nnc(CSc3nncs3)o2)cc1`, in that order: -49.2% (inactive) and 106%.
For `Cc1ccc(C)c(N2CCN(S(=O)(=O)c3ccc4c(c3)OCCO4)CC2)c1`, the nuclei count turned out to be 209% and the inhibition is -136% (inactive).
As to `CCOc1cccc(-n2nnnc2-c2ccc(OC)cc2)c1`, the inhibition was -13.7% (inactive) and the nuclei count was found to be 112%.
The corresponding values for `CCOC(=O)C1CCCN(C(=O)c2ccc(CS(=O)(=O)c3ccc(Br)cc3)o2)C1` (stereo not given) are -61.3% (inactive) and 111%.
For `C=CCSC1=C(C#N)C(c2ccccc2Cl)CC(=O)N1` (stereo not given), in that order: -59% (inactive) and 171%.

A further assay deals with Voltage-gated potassium channel subunit beta-2 (Rattus norvegicus) (UniProt P62483). Kind of assay: KvBeta enzyme negative modulators, primary screen, biochemical, NADPH fluorescence (AID 622;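 active means fluorescence slope higher than the sample average by over 3 SD, cut at about -0.22 in these data, passing the limit was not always enough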;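 further: slope of raw intensity against log time taken from 70 to 1610 s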). The note with it: recombinant KvBeta, 4-cyanobenzaldehyde reduction, at 10 µM, stronger effect = higher value.
Voltage-gated potassium channel subunit beta-2 (Rattus norvegicus), sequence (P62483 whole entry, looked up): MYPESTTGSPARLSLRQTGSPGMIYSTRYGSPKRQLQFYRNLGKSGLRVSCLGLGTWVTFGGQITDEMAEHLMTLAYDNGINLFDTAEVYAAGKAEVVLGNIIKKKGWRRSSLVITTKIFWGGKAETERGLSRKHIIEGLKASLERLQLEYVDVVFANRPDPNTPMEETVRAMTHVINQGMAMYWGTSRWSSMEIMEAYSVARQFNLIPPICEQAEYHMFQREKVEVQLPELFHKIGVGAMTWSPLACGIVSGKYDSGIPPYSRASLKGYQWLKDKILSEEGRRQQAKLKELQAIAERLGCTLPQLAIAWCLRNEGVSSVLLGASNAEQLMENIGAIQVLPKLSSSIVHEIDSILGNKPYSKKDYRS
As for `Cc1ccc(N(C(C)C(=O)Nc2ccc(S(=O)(=O)N3CCOCC3)cc2)S(C)(=O)=O)cc1` (stereo not given), the fluorescence slope is -0.518 (inactive).
On the same count and under the same terms, the result for `c1ccc(N2CCN(Cc3cn4cccnc4n3)CC2)cc1` reads -0.494 (inactive); that for `Oc1ccc(N2CCN(C(c3ccncc3)c3nnnn3C3CCCC3)CC2)cc1` (stereo not given), -0.502 (inactive).
The same measure, in the same setting: with `COC(=O)[C@H](C)NC(=O)Nc1cccc(C(F)(F)F)c1` the figure was -0.537 (inactive).
On the same count and under the same terms, the result for `CCCCNC(=O)c1nc2ncc(Br)cn2n1` reads -0.442 (inactive); that for `CCN1CCN(C(c2cccs2)C(C)NC(=O)c2ccccc2)CC1` (stereo not given), -0.59 (inactive); that for `COc1ccc(C2C(C#N)=C(N)Oc3cc4c(cc32)OCO4)cc1` (stereo not given), -0.401 (inactive).
For the compound `CCn1c(=O)c(C(=O)NCc2ccc(OC)cc2)c(O)c2ccccc21`, the fluorescence slope is -0.353 (inactive).
For `CCOC(=O)c1ccccc1NC(=O)c1ccc2c(=O)n3c(nc2c1)CCCCC3`, the fluorescence slope is -0.399 (inactive).
As to `CN(CCc1ccccn1)c1ncnc2[nH]ncc12`, the fluorescence slope is -0.325 (inactive).
Same read-out and setting: the result for `CN(C(=O)c1cc2sccc2n1C)C1CCCCC1` reads -0.487 (inactive); that for `COc1ccc(-n2c(SCC(=O)N3CCCCC3C)nnc2-c2cccnc2)cc1` (stereo not given), -0.337 (inactive); that for `CCn1nnc(NC(=O)c2ccccc2Br)n1`, -0.385 (inactive).
Same read-out and setting: with `CC(=O)N1CCN(c2ccc(S(=O)(=O)N3CCCCC3)cn2)CC1` the figure was -0.591 (inactive).
In the case of `CC1CCN(C(=O)CSCC(=O)Nc2nc(-c3cccs3)cs2)CC1`, the fluorescence slope was -0.495 (inactive).
For the compound `Cn1cnc2c1c(=O)n(Cc1cccc(Br)c1)c(=O)n2C`, the fluorescence slope was -0.38 (inactive).
On to `O=C(NC1CCCCC1)C1CCCN1C(=O)NCc1ccccc1` (stereo not given), for which the fluorescence slope is -0.43 (inactive).
As for `CCOC(=O)c1ccc(NC(=O)COc2ccc(-n3cnnn3)cc2)cc1`, the fluorescence slope is -0.405 (inactive).
`Cc1cc(C)c2c(=O)n(CC(=O)NCCCN3CCOCC3)sc2n1`: the fluorescence slope is -0.548 (inactive).
As to `Cc1cccc2sc(NC(=O)CN(C)S(=O)(=O)c3cccs3)nc12`, the fluorescence slope was -0.432 (inactive).
For `CCCc1nc(NCc2ccncc2)c2nnn(Cc3ccccc3F)c2n1`, the fluorescence slope was -0.507 (inactive).
Take `O=S1(=O)CCC(NS(=O)(=O)/C=C/c2ccccc2)C1` (stereo not given): the fluorescence slope is -0.386 (inactive).
On the same count and under the same terms, with `O=C(NCC1CCCO1)C1CCCN(S(=O)(=O)c2cccc3nsnc23)C1` (stereo not given) the figure was -0.434 (inactive); with `COc1ccccc1NC(=O)N(C1CCCC1)C1CCN(C(C)=O)CC1`, -0.582 (inactive).
The same measure, in the same setting: with `O=C1NC(Cc2c[nH]c3ccccc23)C(=O)N1CCOc1ccccc1` (stereo not given) the figure was -0.429 (inactive); with `COC(=O)C(C)Sc1nnc2n(-c3cccc(C)c3)c(=O)c3c4c(sc3n12)CCCC4` (stereo not given), -0.58 (inactive); with `COc1ccc2[nH]c(=O)c(CN(CC3CCCO3)C(=O)Nc3ccc(F)cc3)cc2c1` (stereo not given), -0.512 (inactive).
With `Cc1nc2ccccc2c2oc(C(=O)NCC3COc4ccccc4O3)cc12` (stereo not given), the fluorescence slope is -0.569 (inactive).
On the same count and under the same terms, with `CCN(Cc1cc2ccccc2[nH]c1=O)S(=O)(=O)c1ccccc1` the figure was -0.627 (inactive).
The same measure, in the same setting: the result for `CC(=O)NC(=O)NC1CSCC1OC(C)=O` (stereo not given) reads -0.445 (inactive); that for `COc1ccc(S(=O)(=O)NCC(c2cccnc2)N2CCN(c3ccc(F)cc3)CC2)cc1C` (stereo not given), -0.447 (inactive).
For `COCCn1c(CN2CCN(c3cccc(Cl)c3)CC2)nc2c1c(=O)n(C)c(=O)n2C`, the fluorescence slope was -0.582 (inactive).
The same measure, in the same setting: with `CC1(C)CC(CCNC(=O)c2ccco2)CC(C)(C)N1` the figure was -0.473 (inactive); with `O=C1c2ccccc2C(=O)N1C/C=C/c1ccccc1`, -0.495 (inactive).
In the case of `CCn1c(SCc2cccc(C(F)(F)F)c2)nnc1-c1ccco1`, the fluorescence slope is -0.414 (inactive).
Same read-out and setting: the result for `c1ccc(-c2nnc(CSc3nncs3)o2)cc1` reads -0.402 (inactive).
As for `Cc1ccc(C)c(N2CCN(S(=O)(=O)c3ccc4c(c3)OCCO4)CC2)c1`, the fluorescence slope was -0.64 (inactive).
On the same count and under the same terms, the result for `CCOc1cccc(-n2nnnc2-c2ccc(OC)cc2)c1` reads -0.591 (inactive); that for `CCOC(=O)C1CCCN(C(=O)c2ccc(CS(=O)(=O)c3ccc(Br)cc3)o2)C1` (stereo not given), -0.422 (inactive); that for `C=CCSC1=C(C#N)C(c2ccccc2Cl)CC(=O)N1` (stereo not given), -0.561 (inactive).
